Consider 40 compounds from PubChem BioAssay (NCATS).

Results filed as inconclusive are left out. Where a call stands in place of a potency, no number is given. Values without a mark were called inactive. Activity calls are given as the source filed them. Calls follow the shape of the dose curve; as a rule, active = well fitted cell-killing curve with a large enough effect; inconclusive = small, poorly fitted or top-dose-only effect; inactive = flat fitted curve, though single readings scatter.
Potency is read from the fitted curve at half-maximal effect.

The nature of this experiment: qHTS of pediatric cancer cell lines to identify multiple opportunities for drug repurposing: Primary screen for U-2 OS cells (AID 1347096). Also: nearly all actives have a fitted effect of over 50% in size. The settings on record: U-2 OS viability, CellTiter-Glo luminescence, 48 h; series mostly up to 46 µM. The text has this:
Drug repurposing or repositioning has been offered as a strategy for drug development in oncology programs. This approach has special potential for childhood cancers and other rare or orphan diseases, where the expected return on new drug development has been a disincentive to pharmaceuticals.
In this project we exploit the poly-pharmacology of drugs to discover new indications via phenotypic screening of a panel of 19 well-characterized cell lines derived from solid tumors seen in children and adolescents. The goal is to identify approved drugs with previously unrecognized anticancer properties that has the potential to reveal new mechanisms and biological processes involved in carcinogenesis or drug resistance. We employed a titration-based paradigm (quantitative high-throughput screening or qHTS), where all compounds were tested at multiple concentrations for their effect on cell viability. Concentration-response curves (CRCs) were derived directly from the primary screen, and both potency and efficacy values were used to identify compounds with robust bioactivity profiles. We screened the NIH Chemical Genomics Center (NCGC) Pharmaceutical Collection (NPC) and Mechanism Interrogation Plate (MIPE) small molecule collections of approved and investigational compounds against these cell lines; and measured metabolically active cells after 48 hours of compound treatment as a proxy for cell viability.
Assay Submitter: Nathalia J. Martinez, National Center for Advancing Translational Sciences, National Institutes of Health, Rockville, MD, USA; email: natalia.martinez@nih.gov
[1] Shen, M et al. Quantitative high-throughput phenotypic screening of pediatric cancer cell lines identifies multiple opportunities for drug repurposing. Oncotarget 2017 Dec 19;9(4):4758-4772. PMID 29435139.
The cells were obtained from University of North Carolina (UNC), Pediatric Preclinical Testing Program (PPT), and Coriell Institute (CI).
qHTS cell viability assay:
Cells were assayed in growth media at a density of 500-1,000 cells/well. Five microliters of cells were dispensed into 1,536-well, white, solid-bottom, TC-treated plates (Greiner Bio One) using a multidrop dispenser and incubated at 37 degrees C, 5% CO2, under a humidified atmosphere for 5 hours. Twenty-three nanoliters of compounds and controls (neutral control DMSO or positive control bortezomib at final concentration of 2.3 µM) were subsequently transferred by Kalypsys pintool. For primary screens, the MIPE collection was tested at 11-point dilutions (final concentrations range from 0.78 nM to 46 µM) and the NPC collection at 8-point dilutions (final concentrations range from 0.59 nM to 46 µM). Compounds tested in follow-up screens were assayed at 11-point dilutions. Cells were incubated for 48 hours, followed by addition of 3 µL of CellTiter-Glo (Promega). After a 15 min incubation at room temperature, samples were analyzed for luminescence intensity using a ViewLux High-throughput CCD imager equipped with clear filters.
In the case of `COc1ccccc1N1CCNCC1`, the Potency result was “inactive”.

With `NCC(CC(=O)O)c1ccc(Cl)cc1` (stereo not given), the activity change, negative = cytotoxic is -3.85% [at 0.597 µM].

Regarding `CC(=O)Nc1cc([As](=O)(O)O)ccc1O`, the Potency entry was “inactive”.

For `O=C1NCN(c2ccccc2)C12CCN(CC1COc3ccccc3O1)CC2` (stereo not given), the Potency result is “inactive”.

Regarding `C#CCOC(C(=O)OCCN(C)C)(c1ccccc1)c1ccccc1`, the Potency result is “inactive”.

Take `O=C(O)c1ccc2[nH]cc(CCCCN3CC=C(c4ccccc4)CC3)c2c1`: the Potency result is “inactive”.

For the compound `c1ccc(C2CC2)c(OCC2=NCCN2)c1`, the Potency result is “inactive”.

`Cc1ccc2c(c1)C1CN(C)CCC1N2` (stereo not given): the Potency entry is “inactive”.

For `CC1OC(C)OC(C)O1` (stereo not given), the Potency result was “inactive”.

`c1ccc2c(c1)OCC(C1=NCCN1)O2` (stereo not given): the Potency entry was “inactive”.

For `O=c1[nH]c2ccccc2n1CCCN1CCC(n2c(=O)[nH]c3cc(Cl)ccc32)CC1`, the Potency result was “inactive”.

Turning to `Cc1ccc(S(=O)(=O)N[C@@H](CCCCN)C(=O)CCl)cc1`, the Potency entry was “inactive”.

`Cn1c(CCCC(=O)O)nc2cc(N(CCCl)CCCl)ccc21`: the Potency entry was “inactive”.

As to `Fc1ccc(C(OCCN2CCN(CCCc3ccccc3)CC2)c2ccc(F)cc2)cc1`, the Potency is 23.5 µM (active).

As for `CN(C)[C@@H]1C(=O)C(C(N)=O)=C(O)[C@@]2(O)C(=O)C3=C(O)c4c(O)cccc4[C@@](C)(O)[C@H]3C[C@@H]12`, the Potency result was “inactive”.

As for `O=c1oc2ccccc2c(O)c1C(CC(O)c1ccc(-c2ccc(Br)cc2)cc1)c1ccccc1` (stereo not given), the Potency entry was “inactive”.

For `O=[N+]([O-])c1cc([As](=O)(O)O)ccc1O`, the Potency entry was “inactive”.

Consider `NCCc1cc(O)c(O)cc1O`, for which the Potency result was “inactive”.

In the case of `CN1CCN(C(=O)O[C@H]2c3nccnc3C(=O)N2c2ccc(Cl)cn2)CC1`, the Potency entry is “inactive”.

For the compound `CCCN1CCC[C@@H]2Cc3nc(N)ncc3C[C@H]21`, the Potency result was “inactive”.

As for `C=CCN1CC[C@]23c4c5ccc(O)c4O[C@H]2C(=O)CC[C@@]3(O)[C@H]1C5`, the Potency entry is “inactive”.

As for `N[C@@H](Cc1ccc(N(CCCl)CCCl)cc1)C(=O)O`, the Potency entry is “inactive”.

With `COC[C@@H](NC(C)=O)C(=O)NCc1ccccc1`, the Potency entry was “inactive”.

Regarding `Oc1ccccc1-c1ccccc1`, the Potency entry was “inactive”.

As for `Cc1ncc(CNC(=O)N(CCCl)N=O)c(N)n1`, the Potency result is “inactive”.

Consider `CCN(CC)CCN1C(=O)CN=C(c2ccccc2F)c2cc(Cl)ccc21`, for which the Potency entry was “inactive”.

In the case of `C#CCN(C)[C@H](C)Cc1ccccc1`, the Potency result is “inactive”.

For `Cc1cc(SCc2sc(-c3ccc(C(F)(F)F)c(F)c3)nc2C)ccc1OCC(=O)O`, the Potency entry was “inactive”.

Turning to `CC[C@@H](CO)NC(=O)[C@@H]1C=C2c3cccc4[nH]cc(c34)C[C@H]2N(C)C1`, the Potency entry is “inactive”.

On to `C[C@@H]1[C@@H](CC(C[C@H]2O[C@@H]3O[C@]4(C)CC[C@@H]5[C@H](C)CC[C@@H]([C@H]2C)[C@@]35OO4)C[S+](=O)([O-])c2ccc(COC(=O)N(C)C)cc2)O[C@@H]2O[C@]3(C)CC[C@H]4[C@H](C)CC[C@@H]1[C@@]24OO3` (stereo not given in full), for which the Potency result was “inactive”.

For `Clc1cccc(N2CCNCC2)c1`, the Potency entry is “inactive”.

Regarding `CCCC1CCCCN1` (stereo not given), the Potency entry is “inactive”.

As for `CCC(C(N)=O)N1CCCC1=O` (stereo not given), the Potency entry is “inactive”.

Take `CCC(=O)C(CC(C)N(C)C)(c1ccccc1)c1ccccc1` (stereo not given): the Potency entry was “inactive”.

On to `CCN(CC)CCOC(=O)C(O)(c1ccccc1)c1ccccc1`, for which the Potency entry was “inactive”.

For `CO[C@]12CC[C@@]3(C[C@@H]1[C@](C)(O)C(C)(C)C)[C@@H]1Cc4ccc(O)c5c4[C@@]3(CCN1CC1CC1)[C@H]2O5`, the Potency is 38.2 µM (active).

Turning to `NCC1(CC(=O)O)CCCCC1`, the Potency result is “inactive”.

Regarding `CC(C)(C)NCC(O)c1cc(Cl)c(N)c(Cl)c1` (stereo not given), the Potency entry is “inactive”.

`Cc1cccc(C)c1NC1=NCCCS1`: the Potency result is “inactive”.

As to `C=C1C[C@@H]2[C@H](CC[C@]3(C)C(=O)CC[C@@H]23)[C@@]2(C)C=CC(=O)C=C12`, the Potency result was “inactive”.
